# From PubChem BioAssay
# Shown are actives, neighbours in structure and some others; about 3.8% of the full set was active somewhere.
# HSF1 inhib – HSF1 inhibition | NIH3T3-HGL HSE-luciferase, MG132-induced, luminescence 8 h; hits give low values | activity change, negative = inhibition, % at 7.5 µM (by protocol) | 300,000 tested, 0.77% active | AID 2098;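 active = more than half of replicate wells show activity change below -50%, luminescence cut by over half; inconclusive = some wells, but at most half, below -50%; inactive = no replicate well below -50%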;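 also: luciferase reports HSF-1 transcriptional activity via heat shock element; 0% = median of DMSO wells and -100% = zero luminescence signal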
# HSF-1 act – increases HSF-1 driven luciferase reporter signal; NIH3T3-HGL HSF-1 luciferase reporter, MG132, 8 h; 100% = twice DMSO control signal; 300,000 tested, 1.7% active; AID 504408; activation, % at 9 µM;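 active = mean replicate activation of at least 50% with a set share of replicates each reaching 50%; inconclusive = only one of those two conditions met; inactive = mean below 50% and too few replicates reaching it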;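 also: 0% = median of the neutral control wells and 100% = twice that signal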
# MITF act – increases MITF-driven TRPM1 promoter luciferase signal; SK-MEL-5 TRPM1-promoter luciferase, 24 h; % of positive control, neutral wells = 0; activation, % at 12.5 µM; 300,000 tested, 0.75% active; AID 588334;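 active = mean activation of at least 80% with every replicate also reaching 80%; inconclusive = mean reaches 80% but some replicate falls short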;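 also: 0% = neutral control wells and 100% = parthenolide positive control wells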
# Wnt act – Wnt/beta-catenin pathway activation | AID 743398 | Wnt/beta-catenin reporter cell assay, activator, plate reader | 300,000 tested, 1.2% active | activation, % at 9.35 µM; in the data active = activation above about 30%, passing the limit was not always enough; inconclusive = no clear call, values can overlap the other calls;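 also: 0% = neutral control wells and 100% = positive control wells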
# esBAF inh – blocks esBAF chromatin remodeling in mouse ES cells. Bmi1-luciferase knock-in reporter, 24 h; 100% = twice the neutral-well signal. 350,000 tested, 2% active. reporter increase, % at 12.5 µM; in the data active = activation above about 40%; inconclusive = no clear call, values can overlap the other calls;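 also: 0% = median of the plate's neutral control wells and 100% = double that signal; a rise in the Bmi1 reporter signal indicates esBAF inhibition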
# An asterisk follows results filed as active; ? = inconclusive; nt = not tested or not shown.
SMILES,HSF1 inhib,HSF-1 act,MITF act,Wnt act,esBAF inh
Cc1ccc(C2=N/C(=C\c3c(C)nn(-c4ccccc4)c3N3CCCC3)C(=O)O2)cc1,-3,12,1,-2,0
Clc1ccc(-c2nc3cnccn3c2Nc2ccc3c(c2)OCO3)cc1,6,-2,nt,-3,-9
C[C@@H]1CN([C@H](C)CO)C(=O)Cc2cc(NS(=O)(=O)c3cccs3)ccc2O[C@H]1CN(C)C(=O)Nc1ccc(F)cc1,nt,nt,nt,nt,-4
Cc1cc(C(=O)Nc2ccccc2)oc1C,-10,-8,113*,nt,nt
N/C(=N\OC(=O)c1ccc2ccccc2c1)c1ccccc1Cl,31,47,?,47*,65*
CN1CCN(c2ccc(NC(=O)c3ccc(Br)o3)cc2)CC1,7,19,34,17,5
Cc1ccn2cc(-c3ccc4c(c3)NC(=O)CO4)nc2c1,5,6,103*,16,nt
CCCNC(=O)N1C[C@H](C)[C@H](OC)CN(C)C(=O)c2cc(NC(=O)CCC)ccc2OC[C@H]1C,nt,nt,nt,nt,0
CO[C@H]1CN(C)C(=O)c2ccc(NC(C)=O)cc2OC[C@H](C)N(C(=O)C2CCC2)C[C@H]1C,nt,nt,nt,nt,-3
CC(C)(C)c1ccc(OCc2nc(-c3ccccn3)no2)c(Br)c1,7,4,52,51*,11
CC(C)NC(=O)N(C)C[C@@H]1Oc2c(NC(=O)C3CCCCC3)cccc2C(=O)N([C@H](C)CO)C[C@H]1C,nt,nt,nt,nt,-1
COc1ccc(N=c2oc3ccc(OC)cc3cc2-c2nc3ccccc3[nH]2)cc1,31,58*,0,nt,60*
CSS(=O)(=O)c1cccc2cccnc12,54,78*,nt,-1,nt
c1ccc2c(c1)CCN(c1nc3cc4c(cc3s1)OCCO4)C2,-34,-45,-55,-26,-71
COc1ccc(-n2c(SCC(=O)Nc3cccc(S(N)(=O)=O)c3)nc3ccccc3c2=O)cc1OC,-6,-17,-10,0,-2
Cc1ccc(C)c2[nH]c(=O)c(CN(Cc3ccco3)C(=S)NCC3CCCO3)cc12 (stereo not given),57,77*,-6,0,nt
CC(C)N(CCC(=O)c1ccc2ccccc2c1)Cc1ccccc1,nt,nt,-1,3,4
Cc1ccccc1NC(=O)CSc1ccc(-c2ccc(-n3cccn3)cc2)nn1,-19,-21,14,11,17
CCc1c(C)nc(SCC(=O)c2cccs2)c(C#N)c1C,nt,nt,40,nt,54*
Nc1cc(-c2ccco2)no1,37,72*,8,2,4
O=C(Cc1cccs1)NCCCc1ccccc1,-8,-7,-1,6,4
COc1ccc(NC(=O)c2ccc(NC(=O)c3ccncc3)cc2)cc1,-3,-12,3,-2,-2
COc1cc(NC(=O)CN2C(=O)CN(C)C2=O)c(C)cc1[N+](=O)[O-],-3,4,-10,0,1
COc1ccc(NC(=O)N[C@@H]2CC[C@H](CCNC(=O)Nc3cc(F)ccc3F)O[C@H]2CO)cc1,nt,nt,nt,nt,10
COc1ccc(S(=O)(=O)Nc2ccc3c(c2)C(=O)N([C@@H](C)CO)C[C@@H](C)[C@H](CN(C)S(=O)(=O)c2ccc(OC)cc2)O3)cc1,nt,nt,nt,nt,-1
SMILES,HSF1 inhib,HSF-1 act,MITF act,Wnt act,esBAF inh
Cc1ccc(NC(=O)c2csc(-c3ccccc3)c2C)cc1,nt,nt,-18,-26,-64
CCc1cc2c(=O)c(-c3ccc4c(c3)OCCO4)coc2c(CN2CCCCC2C)c1O (stereo not given),4,2,38,4,-7
O=C([C@H]1[C@H](CO)[C@H]2Cn3c(ccc(-c4cccc(F)c4)c3=O)[C@H]2N1Cc1cocn1)N1CCCCC1,nt,nt,nt,nt,3
CC(C)CCNC(=O)c1sc2ccc(S(=O)(=O)N3CCCCC3)cc2c1N,6,12,-17,nt,nt
Oc1[nH]c2ccccc2c1N=Nc1ccccc1Cl,-56,-56,24,-2,nt
CCn1nc(C)cc1C(=O)Sc1ccc(Cl)cc1Cl,28,52*,nt,-3,nt
CC(=O)Nc1ccc2c(c1)nc(CCN1CCC(C)CC1)n2C,-5,-4,2,-4,-12
Cc1ccc(N/C=C2/Sc3ccccc3NC2=O)cc1,26,38,56,37*,nt
COc1ccc(C(=O)Nc2ccc3c(c2)nc(CN2CCCC2)n3C)cc1,-86*,-88,9,10,?
CCNC(=O)C[C@H]1CC[C@@H]2[C@H](COc3ccc(NC(=O)Nc4ccccc4F)cc3C(=O)N2C)O1,nt,nt,nt,nt,-4
C[C@@H]1CN([C@H](C)CO)S(=O)(=O)c2ccc(C3=CCCCC3)cc2O[C@H]1CN(C)Cc1cccc(C(=O)O)c1,nt,nt,nt,nt,7
Cn1c(-c2cc3ccccc3oc2=O)nc2ccccc21,9,27,78,25,nt
Cc1noc(C)c1NC(=O)Nc1cccc2c1O[C@H](CN(C)CC1CCCCC1)[C@@H](C)CN([C@@H](C)CO)C2=O,nt,nt,nt,nt,0
Cc1ccc(N2C(=O)c3ccccc3NC2(C(=O)O)c2ccccc2)cc1Cl (stereo not given),26,24,34,57*,60*
COc1cc(Cl)ccc1OCc1cc(C(=O)N(C)CC2CCCCO2)no1 (stereo not given),24,39,50,40*,70*
CCNC(=O)C[C@H]1CC[C@H]2[C@@H](COC[C@@H](O)CN2C(=O)Nc2ccc3c(c2)OCO3)O1,nt,nt,nt,nt,53*
O=C1NC(=O)/C(=C\c2ccc(OCc3cccc(C(=O)O)c3)c(Cl)c2)N1,-55*,-65,-42,0,-29
COC(=O)c1c(C)[nH]c(C(=O)CSc2ccc(Cl)cc2)c1C,55,91*,78,15,38
O=C(COC(=O)C1(c2ccccc2F)CCCC1)N1CCc2ccccc21,-61*,-64,6,nt,-1
CCc1cc(C(=O)Cc2nc3ccccc3[nH]2)c(O)cc1O,7,-2,21,34*,47*
O=C(C#Cc1ccccc1)c1ccccc1,nt,nt,nt,-11,-69
Cc1ccc(-c2cc(NC(=O)CCl)n(-c3ccccc3)n2)cc1,50,65*,8,-6,2
Cc1c(Cl)cccc1NC(=S)NCCc1ccc(Cl)cc1,0,5,nt,0,5
CN(C)CCCCNCCCNC(=O)/C=N\O,26,62*,-2,nt,-14
CN(C)C(=O)C[C@H]1C[C@H]2c3cc(NC(=O)C4CCC4)ccc3O[C@H]2[C@H](CO)O1,nt,nt,nt,nt,-3
O=C(Cc1ccccc1)N/N=C/c1cc(Br)c(Br)o1,60,80*,28,0,6
CCCC(=O)Nc1ccc2c(c1)C(=O)N(C)C[C@H](OC)[C@@H](C)CN(S(=O)(=O)c1cn(C)cn1)[C@@H](C)CO2,nt,nt,nt,nt,-1
